# D1 allo mod: D1 dopamine receptor (human) allosteric modulation | P21728 | HEK293 D1, CRE-luciferase, dopamine EC30 potentiation; actives deviate in either direction | AID 641 | B-score at 10 µM | hit rate 5.9% among 58,000;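 active = luminescence count or its row- and column-corrected plate score outside the 99.7% band of the plate's sample wells, on either side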
# CYP2C9 inhib: inhibitors of human CYP2C9; P11712; inhibition, % at 5 µM; CYP2C9 Supersomes, luciferin-H conversion, luminescence; hit rate 20% among 96,000;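 active = blocking of liver enzyme CYP2C9 beyond about 50% at 5 µM, limit read from the data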
# Target sequence (P11712 whole entry, looked up): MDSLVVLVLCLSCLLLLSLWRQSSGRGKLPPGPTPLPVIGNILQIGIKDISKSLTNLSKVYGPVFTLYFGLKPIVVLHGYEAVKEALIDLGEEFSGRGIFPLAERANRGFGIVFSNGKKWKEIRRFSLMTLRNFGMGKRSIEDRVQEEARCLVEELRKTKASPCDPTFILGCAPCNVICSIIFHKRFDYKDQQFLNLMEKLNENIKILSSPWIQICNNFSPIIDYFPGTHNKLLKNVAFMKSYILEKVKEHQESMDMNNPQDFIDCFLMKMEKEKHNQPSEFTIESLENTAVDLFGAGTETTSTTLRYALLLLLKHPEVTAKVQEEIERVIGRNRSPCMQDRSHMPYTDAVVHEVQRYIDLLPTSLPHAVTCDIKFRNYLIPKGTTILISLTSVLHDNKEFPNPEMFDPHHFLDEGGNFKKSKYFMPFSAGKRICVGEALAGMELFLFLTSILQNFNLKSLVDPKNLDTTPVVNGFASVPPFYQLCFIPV
# CYP2C19 inh: inhibitors of human CYP2C19; P33261; CYP2C19 Supersomes, luciferin-H EGE luminescence, 30 min; inhibition, % at 5 µM; hit rate 21% among 96,000; AID 778;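 active = CYP2C19 inhibition above a set limit at 5 µM in the primary screen, cut at about 50% in these data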;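 note: plate controls were negative control wells for no effect and 2.5 mM tranylcypromine positive control for full effect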
# CYP2C9 act: CYP2C9 (human) activation. P11712. recombinant CYP2C9, luciferin-H conversion, luminescence; hits give high values; factor 1 = untreated enzyme, 0 = blocked. activation factor at 5 µM. hit rate 1.4% among 96,000;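 active = activation factor of 2 or more for CYP2C9 at a 5 µM dose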;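 note: 0 = sulfaphenazole-blocked wells and 1 = vehicle-only wells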
# CYP2C19 activ: increases human CYP2C19 enzyme activity; recombinant CYP2C19, luciferin-H EGE luminescence; hits give high values; 0 = fully inhibited enzyme, 1 = untreated enzyme; AID 1025; 96,000 tested, under 10 active; P33261; activation factor at 5 µM;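 active = activation factor of at least 2 at 5 µM in the primary screen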;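 note: 0 = wells with 2.5 mM tranylcypromine and 1 = vehicle-only wells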
# DAT uptake mod: modulates human dopamine transporter uptake under cocaine; LLC-PK1 hDAT cells, [14C]-dopamine uptake with cocaine IC80; actives deviate in either direction; AID 449768; hit rate 1.3% among 110,000; B-score at 10 µM; Q01959;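 active = Z score or B-score, a plate-position-corrected score, falls beyond the plate's 99.7% confidence bounds, in either direction; inactive = both scores lie inside the 99.7% bounds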;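 note: scored against the spread of the other compound wells on the same plate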
# Starred values were filed as active, the others as inactive; . = no result given. Sampled rows, rich in hits. Any-hit rate of the full collection: about 28%.
SMILES,D1 allo mod,CYP2C9 inhib,CYP2C19 inh,CYP2C9 act,CYP2C19 activ,DAT uptake mod
COC(=O)CSc1nc2c(c(=O)n(C)c(=O)n2C)n1CCCc1ccccc1,-0.324,85.1*,67.3*,0.1,0.3,-0.0897
CCCn1c(SCC(=O)Nc2ccc3c(c2)OCCO3)nnc1-c1ccco1,-0.0821,91.5*,72.7*,0.1,0.3,1.6
O=C(NCc1cccnc1)c1cccn2c(=O)c3sccc3nc12,.,42.9,76.5*,0.6,0.2,1.13
Cc1nn(C)cc1/C=N\NC(=O)c1ccc2c(c1)c(C)c(C)n2Cc1ccccc1,.,83.2*,75.7*,0.2,0.2,0.703
CCc1ccccc1NC(=O)c1ccc(CN2CCC(Cc3ccccc3)CC2)cc1,.,34.7,56.4*,0.7,0.4,-6.89*
c1ccc(Cn2c(-c3cccs3)nc3nc4ccccc4nc32)cc1,3.35,10.1,5.7,0.9,0.9,-1
Cc1c(OCc2nn[nH]n2)ccc2c(-c3ccccc3)cc(=O)oc12,.,98.3*,95.3*,0,0,0.789
CN(C)c1ccc(C2OC(=O)C3(CCCC3)C(=O)C2(C)C)cc1 (stereo not drawn),-0.113,-8.0,15.6,1.1,0.8,0.196
COC(=O)c1ccccc1NC(=O)CN1C(=O)C2CCCN2c2ncc(Cl)cc21 (stereo not drawn),-0.205,67.0*,48.1,0.3,0.5,0.996
Cc1cc(C)c(S(=O)(=O)N2CCOC2CNC(=O)C(=O)NCc2cccnc2)c(C)c1 (stereo not drawn),.,.,.,.,.,-0.92
COc1ccc(-c2nc(C#N)c(N3CCCCCC3)o2)cc1OC,2.2,51.9*,33.8,0.5,0.7,2.51
CCn1c(N2CCN(CC(=O)Nc3cccc(C)c3C)CC2)nc2ccccc21,0.00475,-25.9,11.4,1.3,0.9,1.25
CC(C)CC(=O)Nc1ccccc1-c1nnn(CC(=O)N2CCOCC2)n1,0.052,21.2,3.0,0.8,1,0.781
Cc1ccc(O)c(N=Nc2ccccc2)n1,.,.,.,.,.,0.812
C/C=C(\C)CN1CCc2cc(OC)c(OC)cc2C1,-1.13,9.3,39.5,0.9,0.6,-0.0494
CC1(C)CC(=O)c2cc(C(=O)N3CCN(CCO)CC3)c(=O)n(-c3ccc(Cl)cc3)c2C1,0.903,-44.9,-8.8,1.4,1.1,-1.04
C[C@H]1[C@H](C)CC[C@]2(C)CC[C@]3(C)C(=CC[C@@H]4[C@@]5(C)CC[C@@H](O)[C@](C)(C(=O)O)[C@@H]5CC[C@]43C)[C@H]12,.,.,.,.,.,0.26
COc1cccc(C(C(=O)Nc2ccc(F)cc2)N(C(=O)Cn2nnc3ccccc32)C2CC2)c1 (stereo not drawn),.,37.4,44.5,0.6,0.6,-0.0357
Cc1ccc(NC(=O)N(C2=NCC(C)S2)c2ccccc2)cc1 (stereo not drawn),0.784,.,.,.,.,1.9
Cc1ccccc1NC(=O)N1CCCC(c2nc(-c3ccc(F)cc3)no2)C1 (stereo not drawn),-0.179,70.3*,53.6*,0.3,0.5,3.05*
N#CC1(Cc2ccc(Cl)cc2)c2ccccc2C=CN1C(=O)c1ccccc1 (stereo not drawn),.,92.9*,96.5*,0.1,0,-0.756
COc1cccc(-c2cc3c(=O)n(-c4ccccc4)c(=S)[nH]c3s2)c1,.,7.2,-12.8,0.9,1.1,-0.648
C=C(C)Cn1c(CCNC(=O)C(C)(C)C)nc2ccccc21,0.0366,-2.0,27.3,1,0.7,-0.534
O=C(O)c1cccc(NC(=O)C23CC4CC(C2)CC(n2cnc(Cl)n2)(C4)C3)c1,0.496,70.9*,61.7*,0.3,0.4,-0.938
CCc1nnc(NC(=O)CSc2ncnc3c2cnn3-c2ccc(OC)cc2)s1,.,28.3,31.5,0.7,0.7,-0.64
SMILES,D1 allo mod,CYP2C9 inhib,CYP2C19 inh,CYP2C9 act,CYP2C19 activ,DAT uptake mod
Cc1nn(C)c(C)c1CN(C)C(=O)c1cnn2c1NC(c1ccccc1)CC2C(F)(F)F (stereo not drawn),-0.263,65.2*,32.1,0.3,0.7,0.176
CCCn1c(C)nc2c(c1=O)c1nc3ccccc3nc1n2CCC1=CCCCC1,1.63,32.2,29.1,0.7,0.7,2.29
C=CCN1CCN(C(c2ccccc2)c2nnnn2CCC(C)C)CC1 (stereo not drawn),-0.0529,-1.5,43.0,1,0.6,-0.212
CCCCCNC(=O)CN(c1ccc2c(c1)OCO2)S(C)(=O)=O,.,10.4,45.6,0.9,0.5,-0.155
CCCSCCCNC(=O)Cn1cc2c(n1)CCC(C)C2 (stereo not drawn),0.189,46.7,50.8*,0.5,0.5,-0.186
CNS(=O)(=O)c1ccc(OC)c(-c2nnc3c4ccccc4c(C)nn23)c1,.,-5.3,-3.3,1.1,1,0.345
c1ccc2[nH]c(CN3CCOCC3)nc2c1,.,5.1,4.6,0.9,1,-1.86
CCCS(=O)(=O)N1CCN(C(=O)c2cccc(OC)c2)CC1,0.207,10.6,77.7*,0.9,0.2,0.63
CC1CCCN(C(=O)c2ccncc2)C1 (stereo not drawn),0.309,15.0,82.4*,0.8,0.2,-0.0342
COc1ccc2[nH]c(=O)c(CN(CCCN(C)C)C(=O)Nc3ccc(F)cc3)cc2c1,-3.75,-5.3,15.6,1.1,0.8,0.138
COc1cccc(CNc2ccc3c(c2)ncn3C(C)C)c1OC,4.38,64.2*,86.2*,0.4,0.1,0.168
O=S(=O)(Cc1ccccc1)N1CCCCC1,.,-9.8,43.7,1.1,0.6,0.741
Cc1nnc(NC(=O)COc2ccc3c(C)cc(=O)oc3c2)s1,.,73.4*,27.1,0.3,0.7,.
O=S(=O)(Cc1ccc(Cl)cc1)N1CCCC1,0.318,7.4,93.0*,0.9,0.1,-0.42
Cc1nnc(NC(=O)CSc2nc(C(C)C)nc3sc(C)c(C)c23)s1,.,31.4,22.5,0.7,0.8,0.0218
COc1cc(CNCCSc2nnnn2C)cc(OC)c1OC,.,4.5,56.7*,1,0.4,-0.154
CC(=O)c1c(C)n(C)c2ccc(OC(=O)c3ccco3)cc12,-0.0556,22.7,24.5,0.8,0.8,-1.03
Cc1csc(NC(=O)CSc2nnc(-c3ccoc3C)n2Cc2ccco2)n1,-0.361,88.5*,85.0*,0.1,0.2,1.7
O=C(Nc1ccncc1)C1(c2ccccc2)CCCC1,0.101,94.8*,100.0*,0.1,0,0.547
CCC(=O)Nc1cc(-c2nn(C)c(=O)c3ccccc23)ccc1N1CCCCC1,.,80.7*,36.6,0.2,0.6,-1.13
Cc1ccc(NC(=O)CN2C(=O)S/C(=C\c3cc(C)n(C)c3C)C2=O)cc1,.,19.8,56.9*,0.8,0.4,0.158
Cc1cccc(C(=O)NNC(=O)c2ccc(Cl)cc2)c1O,.,-191.0,50.3*,2.9*,0.5,-0.592
CN(C)c1ccc(/C=N/NC(=O)CN(c2cccc(Cl)c2)S(C)(=O)=O)cc1Br,.,50.9*,25.5,0.5,0.7,-0.635
CCOC(=O)C(NC(C)=O)(Nc1ccc(S(=O)(=O)Nc2cc(C)nc(C)n2)cc1)C(F)(F)F (stereo not drawn),-0.176,11.6,3.6,0.9,1,-0.287
Cc1ccc(CS(=O)(=O)CCC(=O)NCc2cccs2)cc1,0.344,35.2,26.2,0.6,0.7,-1.42
CC(C)(C)SCCNC(=O)CN1C(=O)c2ccccc2S1(=O)=O,-0.289,13.9,3.9,0.9,1,-0.227
C=C(C)CSc1nc2ncc(Cl)cc2[nH]1,.,38.3,4.3,0.6,1,-0.92
